LmPK inhibitor: qHTS Assay for Inhibitors of Leishmania Mexicana Pyruvate Kinase (LmPK); Q27686; purified LmPK, Kinase-Glo ATP luminescence, 1 h; Potency, µM (doses to about 57.5 µM), hits mostly inhibitors; 290,000 tested, 0.37% active
Target sequence (Q27686 whole entry, looked up): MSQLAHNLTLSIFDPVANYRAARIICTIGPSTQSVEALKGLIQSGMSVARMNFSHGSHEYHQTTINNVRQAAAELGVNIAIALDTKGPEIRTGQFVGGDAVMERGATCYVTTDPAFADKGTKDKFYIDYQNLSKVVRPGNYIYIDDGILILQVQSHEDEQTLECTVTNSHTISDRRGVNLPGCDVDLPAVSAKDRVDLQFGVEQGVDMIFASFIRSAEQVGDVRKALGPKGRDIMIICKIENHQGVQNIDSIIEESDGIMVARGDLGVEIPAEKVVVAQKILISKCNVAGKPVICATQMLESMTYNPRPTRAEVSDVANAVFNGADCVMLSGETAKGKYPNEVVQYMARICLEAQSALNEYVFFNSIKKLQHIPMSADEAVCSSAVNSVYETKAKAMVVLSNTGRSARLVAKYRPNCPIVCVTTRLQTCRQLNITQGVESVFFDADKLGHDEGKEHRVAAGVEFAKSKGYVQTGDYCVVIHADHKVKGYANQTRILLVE
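Screened at intermediate enzyme activity to detect both inhibitors and activators: LmPK at 0.1 nM, with a 0.5 nM enzyme column as activation reference. PEP 0.5 mM, ADP 0.1 mM; ATP detected by luminescence after 1 h.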
SARS PLpro yeast: qHTS of Yeast-based Assay for SARS-CoV PLP. S. cerevisiae expressing SARS-CoV PLpro, growth rescue. Potency, µM (doses to about 32.9 µM), usual class: activators. 330,000 tested, 0.19% active. AID 485353, 2010; calls by dose curve; also: nearly all actives have a fitted effect of over 55% in size
Tb PYK inh: qHTS of Trypanosoma Brucei Inhibitors; pyruvate kinase (Trypanosoma brucei), Q57TT1; TbPYK enzyme, Kinase-Glo Plus ATP luminescence, 45 min; Potency, µM (top dose mostly 76.8 µM), hits mostly inhibitors; 410,000 tested, 0.12% active; also: nearly all actives have a fitted effect of over 50% in size
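ADP (130 uM final) triggers the TbPYK reaction after compound addition; incubation is 45 min at room temperature. Kinase-Glo Plus is then added and luminescence imaged. Normalized data are fitted to concentration-effect curves.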
Shiga toxin inh: A qHTS for Small Molecule Inhibitors of Shiga Toxin. 290,000 tested, 9.2% active. Vero cells, Shiga toxin protein synthesis inhibition reporter. inhibition, % at 38.7 µM. AID 2315, 2010; in the data active = inhibition mostly above about 28%, no sharp cut-off; inactive = mostly below about 43%
CHX counter: Cycloheximide Counterscreen for Small Molecule Inhibitors of Shiga Toxin | cell reporter, cycloheximide protein synthesis inhibition counterscreen | max response, % | 300,000 tested, 12% active; in the data active = max response mostly above about 13%, no sharp cut-off; inactive = mostly below about 14%; also: read at 38.3 µM for the half of the compounds with a filed dose
NS1 function inh: qHTS Assay for Inhibitors of Influenza NS1 Protein Function; Potency, µM (titrated, usually from 46.1 µM); 270,000 tested, 0.4% active; calls by dose curve; also: actives are rising curves; nearly all actives have a fitted effect of over 50% in size
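Compounds were scored for reversing the slow growth caused by influenza A NS1 in S. cerevisiae, measured by optical density at 600 nm. Assay medium contained 2% galactose at pH 6.0; NS1-free yeast of the same strain were the positive control.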
Each line names hits and unclear results; the compound was inactive in the other large screens. The entries come from a sample that favours hits as a whole. Unless noted, calls follow the shape of the dose curve; as a rule, active = well fitted curve in the direction sought with a large enough effect; inconclusive = small, poorly fitted or top-dose-only effect, or another doubt; inactive = no such curve, though single readings can be large; an effect the other way counts as inactive or inconclusive.

COC(=O)N1CCCCC1c1cc(C(=O)Nc2ccc(OC)cc2C)no1 (configuration not stated)	none (no result: LmPK inhibitor, SARS PLpro yeast, Shiga toxin inh, CHX counter, NS1 function inh)
O=C1NC(=O)C(=Cc2ccc(SC3CCCCC3)o2)C(=O)N1	Tb PYK inh inconclusive, Shiga toxin inh 50.7 (no result: NS1 function inh)
CCOc1ccc(-c2cn3c(n2)sc2cc(C(=O)NC4CCCc5ccccc54)ccc23)cc1 (configuration not stated)	none (no result: LmPK inhibitor, SARS PLpro yeast, Shiga toxin inh, CHX counter, NS1 function inh)
O=C(CCNc1cc(Cl)cc(Cl)c1)c1cccs1	CHX counter 18
COc1ccc(Cl)cc1C(=O)Nc1nc2ccc(S(C)(=O)=O)cc2s1	none (no result: Tb PYK inh, NS1 function inh)
COc1cccc(-c2nnc(-c3ccc(C)o3)o2)c1	LmPK inhibitor inconclusive, Shiga toxin inh 29, CHX counter 27
CCN(CC)CCN(C(=O)C1=COCCO1)c1nc2ccc(C)cc2s1	Shiga toxin inh 34.9, CHX counter 18.4
Cn1c(=O)[nH]c(=O)c2c1nc(SCCO)n2CC(O)COc1ccccc1 (configuration not stated)	none
FC(F)(F)c1cccc(N2CCN(Cc3nnc(-c4ccc5c(c4)OCO5)o3)CC2)c1	none (no result: LmPK inhibitor, SARS PLpro yeast, Shiga toxin inh, CHX counter, NS1 function inh)
COc1ccc(CCn2c(S)nc3ccccc3c2=O)cc1	Shiga toxin inh 41, CHX counter 30
CCN(CC)C(=O)Nc1cnc2ccccc2c1	CHX counter 18
O=C(Nc1cccnc1Cl)c1cc(-c2ccc(Br)cc2)on1	none
CCCCN1C(=O)C(O)(c2ccccc2)c2cc(Br)ccc21 (configuration not stated)	none
CCn1c(SCc2nc3ccccc3[nH]2)nnc1-c1cnccn1	Shiga toxin inh 55, CHX counter 23
CN(C)c1ccc(NC(=O)Nc2ccc3c(c2)nnn3C)cc1	CHX counter 32 (no result: Shiga toxin inh)
COc1ccc(CCC(=O)Nc2ncc(C)s2)cc1OC	none
COc1ccc(C=CC(=O)c2ccc(OCc3ccccc3)c(OC)c2)cc1OC	none (no result: LmPK inhibitor, SARS PLpro yeast, Shiga toxin inh, CHX counter, NS1 function inh)
COc1cc(NC(=O)C/C(C)=N/NC(=O)C(OC)c2ccccc2)c(OC)cc1Cl (configuration not stated)	none
Cc1cccc(C)c1NC(=O)Nc1nnc([C@H]2C[C@H](O)[C@@H](CO)O2)s1	none (no result: LmPK inhibitor, SARS PLpro yeast, Shiga toxin inh, CHX counter, NS1 function inh)
Cc1ccc(S(=O)(=O)c2nc(S(=O)(=O)c3ccccc3)sc2N2CCN(C)CC2)cc1	none
Cc1cccc(NC(=O)Nc2ccc(F)cc2)n1	Shiga toxin inh 63
COc1ccc(-c2cnnc(N/N=C/c3ccc(C)o3)n2)cc1	none
CCOC(=O)C1CCCCN1C(=O)c1ccc2nc(Cc3ccc(OC)cc3)oc2c1 (configuration not stated)	none
COC(=O)c1ccc(-c2ccc(/C=N/N3C(=O)C4C5C=CC(CC5)C4C3=O)o2)cc1 (configuration not stated)	CHX counter 34.5
c1ccc(Nc2ccccc2)cc1	none (no result: LmPK inhibitor, Shiga toxin inh, CHX counter, NS1 function inh)
Cc1ccc(OCC(=O)NCCNC(=O)c2ccncc2)cc1C	none
O=C(N/N=C/c1cccs1)c1n[nH]c2c1CCCC2	LmPK inhibitor 14.1µM
CC(C)(C)n1cnc2cc(NCc3cccs3)ccc21	Shiga toxin inh 120, CHX counter 30 (no result: NS1 function inh)
CCCCc1ccc(NC(=O)Nc2cccnc2)cc1	Shiga toxin inh 153, CHX counter 76
COc1cccc(CN(C)C(=O)CSCC(=O)Nc2cccc(C)c2)c1OC	none (no result: LmPK inhibitor, Shiga toxin inh, CHX counter, NS1 function inh)
O=C(Nc1ccc(Br)cc1)c1cc2ccccn2n1	Shiga toxin inh 64, CHX counter 44
CS[C@@H]1SC[C@H]2C(=O)N(C)C(C(C)C)C(=O)OC[C@@H](NC(=O)c3cnc4ccccc4n3)C(=O)N[C@@H](C)C(=O)N(C)[C@H]1C(=O)N(C)C(C(C)C)C(=O)OC[C@@H](NC(=O)c1cnc3ccccc3n1)C(=O)N[C@@H](C)C(=O)N2C (some centres not stated)	none (no result: LmPK inhibitor, SARS PLpro yeast, Tb PYK inh, NS1 function inh)
Cc1cc(NC(=O)Cc2ccccc2)c2ccccc2n1	none (no result: NS1 function inh)
CN(C)c1ccc(NC(=O)Nc2csc3ccccc23)cc1	Shiga toxin inh 76, CHX counter 44
Cc1ccc(-c2nnc(SCc3ccccc3C#N)o2)cc1	none (no result: LmPK inhibitor, SARS PLpro yeast, Shiga toxin inh, CHX counter, NS1 function inh)
COc1ccc2sc(N(Cc3cccnc3)C(=O)C3CCCCC3)nc2c1	none (no result: LmPK inhibitor, SARS PLpro yeast, Shiga toxin inh, CHX counter, NS1 function inh)
O=C(CSc1ccccn1)Nc1ccc(Cl)cn1	CHX counter 23

High-throughput results (PubChem BioAssay)
